Test results as given in paper PMC7862700, “An all-to-all approach to the identification of sequence-specific readers for epigenetic DNA modifications on cytosine”.

What was measured:
Assay in all cases: DAPPL (digital affinity profiling via proximity ligation, sequencing); 10 mM Tris-HCl pH 7.5, 50 mM NaCl, 1 mM DTT, 4% glycerol, room temperature, 30 min; GST-TFs on glutathione beads, 16-mer random dsDNA library, 0.1% formaldehyde crosslink after washing; high values mean tight binding
Settings in all cases: protein: recombinant; tags: N-terminal GST; dsDNA, one strand shown
FLI1 = target: T1, FLI1 (Homo sapiens, UniProt Q01543 1-452)
T1 sequence: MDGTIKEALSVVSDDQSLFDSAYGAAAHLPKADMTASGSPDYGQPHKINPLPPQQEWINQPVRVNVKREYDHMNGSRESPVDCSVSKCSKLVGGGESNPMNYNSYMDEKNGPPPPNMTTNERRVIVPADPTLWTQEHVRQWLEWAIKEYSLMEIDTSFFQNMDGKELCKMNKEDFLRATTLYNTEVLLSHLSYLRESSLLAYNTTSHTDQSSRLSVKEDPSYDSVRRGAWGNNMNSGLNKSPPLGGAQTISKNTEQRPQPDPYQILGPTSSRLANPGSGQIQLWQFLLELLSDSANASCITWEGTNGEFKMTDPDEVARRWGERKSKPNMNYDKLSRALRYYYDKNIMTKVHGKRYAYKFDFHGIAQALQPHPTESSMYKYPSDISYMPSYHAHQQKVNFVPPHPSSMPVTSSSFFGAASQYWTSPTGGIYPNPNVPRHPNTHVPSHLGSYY
Summary of the method: (§1)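 Each value of binding signal is a hexamer's read frequency for a factor divided by the same hexamer's frequency in the tag-only sample. Barcoded, bead-captured GST fusions of human transcription factors made in yeast were pooled with that sample and incubated with 200 nmole of a random double-stranded 16-mer DNA library in Tris/NaCl/DTT/glycerol buffer at room temperature for 30 min. Washing, 0.1% formaldehyde crosslinking, proximity ligation, PCR and Illumina NextSeq500 sequencing followed.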

ELK1 = target: T2, ELK1 (Homo sapiens, UniProt P19419 1-428)
T2 sequence: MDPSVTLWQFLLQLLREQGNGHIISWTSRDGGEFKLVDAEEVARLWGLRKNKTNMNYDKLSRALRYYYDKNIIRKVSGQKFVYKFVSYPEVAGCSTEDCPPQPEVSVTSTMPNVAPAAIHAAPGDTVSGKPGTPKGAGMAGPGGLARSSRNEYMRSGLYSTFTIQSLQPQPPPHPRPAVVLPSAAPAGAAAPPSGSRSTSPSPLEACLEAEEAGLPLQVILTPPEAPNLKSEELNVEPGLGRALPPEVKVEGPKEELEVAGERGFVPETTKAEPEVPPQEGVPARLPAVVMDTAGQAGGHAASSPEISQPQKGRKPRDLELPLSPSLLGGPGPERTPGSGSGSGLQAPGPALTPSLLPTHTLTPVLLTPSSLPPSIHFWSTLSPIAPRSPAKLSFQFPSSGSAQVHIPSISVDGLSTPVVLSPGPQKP
Summary of the method: as §1

ELF1 = ELF1 (Homo sapiens, UniProt P32519 1-619)
ELF1, sequence (P32519 whole entry): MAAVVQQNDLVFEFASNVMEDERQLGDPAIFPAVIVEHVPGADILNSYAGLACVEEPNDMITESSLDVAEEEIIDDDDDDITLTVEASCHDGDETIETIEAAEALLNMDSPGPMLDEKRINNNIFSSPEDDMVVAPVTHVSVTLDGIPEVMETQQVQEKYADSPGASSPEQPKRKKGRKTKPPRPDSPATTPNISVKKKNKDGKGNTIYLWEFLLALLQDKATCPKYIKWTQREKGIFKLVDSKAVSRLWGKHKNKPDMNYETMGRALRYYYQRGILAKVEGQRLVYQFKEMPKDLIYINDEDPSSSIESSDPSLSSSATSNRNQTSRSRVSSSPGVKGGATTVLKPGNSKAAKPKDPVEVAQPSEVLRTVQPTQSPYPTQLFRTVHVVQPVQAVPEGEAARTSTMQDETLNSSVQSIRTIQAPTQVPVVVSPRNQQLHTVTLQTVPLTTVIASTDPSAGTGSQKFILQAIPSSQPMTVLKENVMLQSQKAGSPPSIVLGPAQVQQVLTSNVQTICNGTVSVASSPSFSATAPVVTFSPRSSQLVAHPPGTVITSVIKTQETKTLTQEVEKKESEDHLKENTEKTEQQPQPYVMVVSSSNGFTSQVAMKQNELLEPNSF
Summary of the method: as §1

GABPA = target: T3, GABPA (Homo sapiens, UniProt Q06546 1-454)
T3 sequence: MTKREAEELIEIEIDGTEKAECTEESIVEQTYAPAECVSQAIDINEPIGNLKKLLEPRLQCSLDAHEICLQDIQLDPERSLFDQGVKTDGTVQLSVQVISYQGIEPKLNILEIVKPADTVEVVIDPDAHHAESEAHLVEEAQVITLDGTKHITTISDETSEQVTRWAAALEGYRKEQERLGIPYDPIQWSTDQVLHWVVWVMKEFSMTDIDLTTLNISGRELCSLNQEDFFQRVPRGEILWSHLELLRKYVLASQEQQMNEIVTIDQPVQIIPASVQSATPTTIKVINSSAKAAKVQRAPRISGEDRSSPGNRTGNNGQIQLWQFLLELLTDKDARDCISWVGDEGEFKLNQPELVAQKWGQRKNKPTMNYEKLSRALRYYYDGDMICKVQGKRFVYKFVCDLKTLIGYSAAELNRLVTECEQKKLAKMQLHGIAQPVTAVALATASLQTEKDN
Summary of the method: as §1

ERG = target: T4, ERG (Homo sapiens, UniProt P11308 1-479)
T4 sequence: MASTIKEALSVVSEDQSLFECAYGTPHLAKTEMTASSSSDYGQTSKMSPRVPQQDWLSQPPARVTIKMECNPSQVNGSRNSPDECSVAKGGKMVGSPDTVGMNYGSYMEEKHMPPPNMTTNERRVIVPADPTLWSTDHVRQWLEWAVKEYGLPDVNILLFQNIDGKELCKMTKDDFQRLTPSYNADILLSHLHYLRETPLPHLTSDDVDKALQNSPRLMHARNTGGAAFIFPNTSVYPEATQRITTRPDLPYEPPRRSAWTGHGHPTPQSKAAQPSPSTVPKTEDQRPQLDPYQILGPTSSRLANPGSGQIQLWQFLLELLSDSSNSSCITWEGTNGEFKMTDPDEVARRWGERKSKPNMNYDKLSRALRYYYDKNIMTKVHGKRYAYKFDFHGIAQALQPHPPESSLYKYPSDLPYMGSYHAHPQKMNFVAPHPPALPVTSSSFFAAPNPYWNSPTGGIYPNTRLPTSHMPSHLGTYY
Summary of the method: as §1

EHF = target: T5, EHF (Homo sapiens, UniProt Q9NZC4 1-300)
T5 sequence: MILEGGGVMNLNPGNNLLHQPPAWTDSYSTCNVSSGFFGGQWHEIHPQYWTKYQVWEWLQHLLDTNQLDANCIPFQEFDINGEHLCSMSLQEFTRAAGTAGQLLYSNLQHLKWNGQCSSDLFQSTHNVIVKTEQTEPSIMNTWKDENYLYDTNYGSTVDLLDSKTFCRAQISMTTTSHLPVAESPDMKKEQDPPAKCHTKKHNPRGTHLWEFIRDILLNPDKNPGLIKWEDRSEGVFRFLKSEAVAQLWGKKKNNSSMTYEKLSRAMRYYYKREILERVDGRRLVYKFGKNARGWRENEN
Summary of the method: as §1

SPI1 = SPI1 (Homo sapiens, UniProt P17947 1-270)
Summary of the method: as §1

SPIB = SPIB (Homo sapiens, UniProt Q01892 1-262)
SPIB, sequence (Q01892 whole entry): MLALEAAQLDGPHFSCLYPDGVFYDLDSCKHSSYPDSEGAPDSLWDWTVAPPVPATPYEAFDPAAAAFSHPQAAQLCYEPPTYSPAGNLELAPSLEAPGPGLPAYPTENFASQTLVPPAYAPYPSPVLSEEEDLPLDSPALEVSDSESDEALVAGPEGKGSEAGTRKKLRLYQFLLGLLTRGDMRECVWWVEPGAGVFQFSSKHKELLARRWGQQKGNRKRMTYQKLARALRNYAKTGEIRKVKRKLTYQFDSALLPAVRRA
Summary of the method: as §1

ELK3 = target: T6, ELK3 (Homo sapiens, UniProt P41970 1-407)
T6 sequence: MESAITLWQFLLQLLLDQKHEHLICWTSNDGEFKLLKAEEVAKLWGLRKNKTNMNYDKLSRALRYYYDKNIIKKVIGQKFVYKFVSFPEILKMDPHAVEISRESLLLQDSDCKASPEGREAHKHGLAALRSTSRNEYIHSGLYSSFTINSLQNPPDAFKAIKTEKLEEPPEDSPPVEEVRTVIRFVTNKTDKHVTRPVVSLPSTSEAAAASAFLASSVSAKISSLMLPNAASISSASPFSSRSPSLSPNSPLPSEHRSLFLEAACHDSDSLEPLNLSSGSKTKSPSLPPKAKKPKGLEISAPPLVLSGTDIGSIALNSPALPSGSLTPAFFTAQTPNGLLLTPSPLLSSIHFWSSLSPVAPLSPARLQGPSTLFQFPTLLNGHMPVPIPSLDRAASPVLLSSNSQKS
Summary of the method: as §1

Sequence | binding signal (FLI1) | binding signal (ELK1) | binding signal (ELF1) | binding signal (GABPA) | binding signal (ERG) | binding signal (EHF) | binding signal (SPI1) | binding signal (SPIB) | binding signal (ELK3)
CCTAGA | 1.04 fold enrichment (6-mer frequency, TF over GST control) | 1.01 fold enrichment (6-mer frequency, TF over GST control) | 1.02 fold enrichment (6-mer frequency, TF over GST control) | – | – | – | – | – | –
TCATTA | 1.12 fold enrichment (6-mer frequency, TF over GST control) | – | 1.16 fold enrichment (6-mer frequency, TF over GST control) | 1.07 fold enrichment (6-mer frequency, TF over GST control) | 1.06 fold enrichment (6-mer frequency, TF over GST control) | 1.09 fold enrichment (6-mer frequency, TF over GST control) | 1.12 fold enrichment (6-mer frequency, TF over GST control) | 1.16 fold enrichment (6-mer frequency, TF over GST control) | –
TAGTAA | 1.13 fold enrichment (6-mer frequency, TF over GST control) | – | 1.08 fold enrichment (6-mer frequency, TF over GST control) | 1.03 fold enrichment (6-mer frequency, TF over GST control) | – | 1.03 fold enrichment (6-mer frequency, TF over GST control) | 1.02 fold enrichment (6-mer frequency, TF over GST control) | 1.07 fold enrichment (6-mer frequency, TF over GST control) | 1.13 fold enrichment (6-mer frequency, TF over GST control)
GCAATG | 1.05 fold enrichment (6-mer frequency, TF over GST control) | 1.08 fold enrichment (6-mer frequency, TF over GST control) | 1.08 fold enrichment (6-mer frequency, TF over GST control) | – | – | 1.04 fold enrichment (6-mer frequency, TF over GST control) | – | – | 1.03 fold enrichment (6-mer frequency, TF over GST control)
GTTAAA | 1.03 fold enrichment (6-mer frequency, TF over GST control) | – | – | 1.01 fold enrichment (6-mer frequency, TF over GST control) | 1.03 fold enrichment (6-mer frequency, TF over GST control) | – | 1.08 fold enrichment (6-mer frequency, TF over GST control) | 1.07 fold enrichment (6-mer frequency, TF over GST control) | 1.01 fold enrichment (6-mer frequency, TF over GST control)
ACATCG | 1.03 fold enrichment (6-mer frequency, TF over GST control) | 1.01 fold enrichment (6-mer frequency, TF over GST control) | 1.06 fold enrichment (6-mer frequency, TF over GST control) | – | – | 1.15 fold enrichment (6-mer frequency, TF over GST control) | 1.03 fold enrichment (6-mer frequency, TF over GST control) | 1.1 fold enrichment (6-mer frequency, TF over GST control) | 1.09 fold enrichment (6-mer frequency, TF over GST control)
AAATCG | 1.03 fold enrichment (6-mer frequency, TF over GST control) | 1.01 fold enrichment (6-mer frequency, TF over GST control) | – | – | 1.06 fold enrichment (6-mer frequency, TF over GST control) | 1.03 fold enrichment (6-mer frequency, TF over GST control) | 1.01 fold enrichment (6-mer frequency, TF over GST control) | 1.04 fold enrichment (6-mer frequency, TF over GST control) | 1.04 fold enrichment (6-mer frequency, TF over GST control)
GTTATC | 1.12 fold enrichment (6-mer frequency, TF over GST control) | – | 1.09 fold enrichment (6-mer frequency, TF over GST control) | 1.07 fold enrichment (6-mer frequency, TF over GST control) | 1.1 fold enrichment (6-mer frequency, TF over GST control) | 1.12 fold enrichment (6-mer frequency, TF over GST control) | 1.03 fold enrichment (6-mer frequency, TF over GST control) | 1.02 fold enrichment (6-mer frequency, TF over GST control) | 1.22 fold enrichment (6-mer frequency, TF over GST control)
TGGATT | 1.02 fold enrichment (6-mer frequency, TF over GST control) | – | – | – | 1.05 fold enrichment (6-mer frequency, TF over GST control) | – | 1.02 fold enrichment (6-mer frequency, TF over GST control) | 1.05 fold enrichment (6-mer frequency, TF over GST control) | –
GAAAAC | 1.04 fold enrichment (6-mer frequency, TF over GST control) | – | 1.06 fold enrichment (6-mer frequency, TF over GST control) | 1.05 fold enrichment (6-mer frequency, TF over GST control) | 1.09 fold enrichment (6-mer frequency, TF over GST control) | 1.09 fold enrichment (6-mer frequency, TF over GST control) | 1.07 fold enrichment (6-mer frequency, TF over GST control) | 1 fold enrichment (6-mer frequency, TF over GST control) | –
